Several values for one entry are separate records, joined by “and”; a condition that tells them apart may be missing. Equal entries are not always repeated. About 800 (1.6%) of roughly 50,000 compounds showed an effect of 50% or more. The list comes from a sample in which strong results are over-represented; it also holds similar structures and randomly drawn compounds.
biological target: Bcl-2-like protein 10 (Homo sapiens) (UniProt Q9HD36); assay: Phenotype converters, Bcl-B/TR3 peptide binding displacement, primary biochemical FP (AID 1240); conditions: GST-Bcl-B / FITC-TR3 peptide fluorescence polarization; stronger effect = higher value; compound at 3.75 mg/L;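 note: 0% = Bcl-B with tracer peptide and DMSO and 100% = tracer peptide lacking Bcl-B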
Sequence (Q9HD36 whole entry, looked up): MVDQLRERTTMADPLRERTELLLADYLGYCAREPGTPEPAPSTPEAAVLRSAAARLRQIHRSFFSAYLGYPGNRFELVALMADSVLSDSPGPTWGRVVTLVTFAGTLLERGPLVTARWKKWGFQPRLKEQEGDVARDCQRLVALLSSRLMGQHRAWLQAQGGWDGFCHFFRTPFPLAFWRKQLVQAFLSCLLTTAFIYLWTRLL

SMILES | displacement
COc1ccc(Cn2c(O)c(/C=C3\C=CC=N3)c(=O)[nH]c2=O)cc1 | 12.5%
Cc1ccc([N+](=O)[O-])cc1NC(=O)CCCOc1ccccc1 | 8.1%
COc1ccc(/C=C(\C#N)c2ccc([N+](=O)[O-])cc2)c(OC)c1 | 110%
COc1ccc(-c2csc(-c3cc4cc(Cl)cc(Cl)c4oc3=O)n2)cc1 | 75%
O=C(COc1ccc(Cl)cc1Cl)OCc1ccccc1 | -9.2%
Cc1c(/C=C/c2nc3ccccc3c(=O)n2C)c2ccccc2n1C | 3%
COc1ccccc1-c1coc2cc(OC(=O)c3ccc(Cl)cc3)ccc2c1=O | -2%
CCN(CC)CCN1C(=O)C(O)=C(C(=O)/C=C/c2ccccc2)C1c1ccccc1[N+](=O)[O-] (configuration not stated) | 3.2%
O=C1N/C(=N/N=C/c2ccccc2O)SC1Cc1ccccc1 (configuration not stated) | 1.4%
O=C(Nc1ccc(N2CCOCC2)cc1)c1ccc(-c2ccc(Cl)cc2Cl)o1 | -4.5%
CC(=O)n1cc(Nc2ccccc2C(=O)O)c2ccccc21 | -3%
COc1ccc(C2=C/C(=C/c3ccc(OC)c(OC)c3)C(=O)O2)cc1 | 154%
Cc1cc(=O)[nH]c(SCc2cccc(Oc3ccccc3)c2)n1 | -8% and 5.2%
CCCOC(=O)c1c(NC(=O)c2c(-c3ccccc3)noc2C)sc2c1CCCCC2 | -7.2%
O=C(Nc1cccc(-c2nc3ccccc3s2)c1)c1ccc2c(c1)OCCO2 | 5.6%
Cc1ccc(C(=O)/C=C/Nc2ccc(Cl)c(Cl)c2)cc1 | 126%
CC(Sc1nnc(N)s1)c1ccccc1 (configuration not stated) | 5.2%
COc1ccc(Br)cc1/C=C/C(=O)N1CCN(c2ccc([N+](=O)[O-])cc2)CC1 | 12.3%
O=C(Nc1ccc(O)c(-c2nc3ccccc3s2)c1)c1ccc2c(c1)OCCO2 | 82.5%
N#C/C(=C\N1CCOCC1)c1ccccc1 | -0.9%
O=C1NC(=O)/C(=C\c2cc3c(cc2[N+](=O)[O-])OCO3)S1 | 6.8%
COc1ccc(C2=C/C(=C/c3ccc(OC)c(Br)c3)C(=O)O2)cc1 | 11%

SMILES | displacement
CC(=O)Nc1ccccc1NC(=O)c1ccc(Cl)cc1 | 11.4%
COC(=O)C1=C(C)N(c2ccc(C)c(C)c2)/C(=C/c2ccco2)C1=O | 8.8%
COc1ccccc1C/C(N)=N/OC(=O)c1ccc(I)cc1 | 10.8%
Cc1cc(-c2ccccc2)sc1/C(O)=C/c1nc2ccccc2[nH]c1=O | 112%
COc1ccc(COC(=O)C2=C(C)NC3=C(C(=O)CCC3)C2c2cccc3ccccc23)cc1 (configuration not stated) | 10.9%
O=C(Nc1ccccc1C(=O)Nc1ccccn1)c1ccc([N+](=O)[O-])cc1 | 45.1%
CCOC(=O)C1=C(O)/C(=C/c2ccc(F)cc2)SC1=Nc1ccc([N+](=O)[O-])cc1 | 59.1%
Cc1cc(Nc2ccccc2)n2c(nc3ccccc32)c1C#N | -2.8%
O=C(O)CCCCCN1C(=O)C(=O)/C(=C(/O)c2ccccc2)C1c1cccc(F)c1 (configuration not stated) | -11.9%
COCCNCCOc1c(C)cc(Cl)cc1C | 7.2%
CCc1ccc(C(=O)CC2(O)C(=O)Nc3ccc(Br)cc32)cc1 (configuration not stated) | 2.3%
O=C1NC(=Nc2ccc(F)cc2)S/C1=C\c1ccco1 | 32.8%
CSc1ccc(/C=C(\NC(=O)c2ccc(C)cc2)C(=O)Nc2cccc(C)c2)cc1 | -2.7%
CN1CCN(C(=O)CCN2C(=O)/C(=C/c3cccs3)SC2=S)CC1 | 0.2%
COc1ccc(/C=C/C(=O)c2cccc([N+](=O)[O-])c2)cc1 | 14.9%
CCOC(=O)c1c(-c2ccc(OC)cc2)csc1NC(=O)c1cccc([N+](=O)[O-])c1 | 12.6%
Cc1ccccc1N1C(=O)c2cccc3c(N4CCCCC4)ccc(c23)C1=O | 15.9%
CCc1ccccc1NC(=O)c1c(NC(=O)c2ccccc2Br)sc2c1CCC2 | -4.1%
CCn1c(O)c(/C=N/N=C/c2ccccc2)c2ccc(C3=NNC(=O)CC3)cc21 | 119%
Cc1nc(-c2ccccc2)c2c(=O)cc[nH]c2n1 | 15.4%
Cc1ccc2oc(-c3cccc(NC(=O)/C=C/c4cccc([N+](=O)[O-])c4)c3C)nc2c1 | -24.7%
COc1ccc(N=Cc2c(O)n(-c3cc(OC)ccc3OC)c(=O)[nH]c2=O)cc1 | 103%

SMILES | displacement
CCOn1c(=O)c(C)[n+]([O-])c2ccccc21 | 14.9%
CCOc1cc(C2CC(=O)NC(C)=C2C(=O)OC)cc(Br)c1OC (configuration not stated) | 10.6%
COc1ccc(COCC(O)CN2CC(C)OC(C)C2)cc1OC (configuration not stated) | 4%
COCCCNC(=O)/C(=C/c1ccc(-c2ccc(Br)cc2)o1)NC(=O)c1ccccc1 | -6.6%
O=C(Oc1cccc(-c2cnc3ccccc3n2)c1)c1cccc(S(=O)(=O)N2CCOCC2)c1 | 225%
Cc1cccc(C(=O)O/N=C(\N)c2ccncc2)c1 | 8.5%
O=c1cc(C(F)(F)C(F)(F)F)c2cc3c4c(c2o1)CCCN4CCC3 | 66.7%
COc1ccc(-c2ccc(/C=C3/C(=O)NC(=O)N(c4ccccc4)C3=O)o2)c([N+](=O)[O-])c1 | 78.3%
COc1ccc(CCNC(=O)c2c(Cl)ccc(Cl)c2OC)cc1OC | 57%
CCOc1ccc(/C=C2\C(=O)NC(=O)N(c3ccccc3C)C2=O)cc1Cl | 0.3%
CCOc1ccc(C(=O)Nc2ccc([N+](=O)[O-])cc2)cc1Cl | -9.7%
CCOC(=O)C1=C(O)/C(=C/c2cccnc2)SC1=Nc1ccc([N+](=O)[O-])cc1 | 55.2%
CCc1ccc(/C=C2\C(=O)NN(c3ccc(Cl)c(Cl)c3)C2=O)cc1 | 5.7%
O=[N+]([O-])c1ccccc1-c1ccc(/C=C/c2ccc3ccccc3n2)o1 | 97.9%
CCOC(=O)C1=C(N)Oc2c(ccc3ccccc23)C1c1ccc(OC)cc1 (configuration not stated) | 108%
Cc1ccc(-c2nc3cc(Cl)ccc3o2)cc1NC(=O)c1ccc2ccccc2c1 | 128%
N/C(=N\c1nc2ccccc2o1)NC(=O)c1ccccc1 | -10.3%
CSc1nc(N)c(C#N)c(-c2ccccc2)c1C#N | -11%
Cc1cc(OCC(=O)Nc2cccc(F)c2)cc(C)c1Cl | 4.1%
CCOc1cc(/C=c2/sc3nc4ccccc4n3c2=O)cc(I)c1OCC | 77.3%
O=C(c1ccccc1Cl)N1CCN(c2nc(-c3ccccc3)c3cc(Br)ccc3n2)CC1 | -5.8%
CCOc1ccccc1C=Nc1ccccc1C(=O)Nc1ccccc1 | -7.9%

SMILES | displacement
CC(NC(=O)c1cc2cc([N+](=O)[O-])ccc2oc1=O)c1ccccc1 (configuration not stated) | 12.2%
CCOc1ccc(-c2nc(Cc3ccccc3OC)no2)cc1 | -6.4%
COc1cc(/C=C(\C#N)c2nc3ccccc3[nH]2)ccc1OCC(=O)O | 43.5%
Nc1nnc(SCC(=O)N2c3ccccc3Sc3ccccc32)s1 | -2%
CC(C)CN1C(=O)/C(=C/c2cn(-c3ccccc3)nc2-c2cccs2)SC1=S | 34.6%
CCOC(=O)C1=C(C)N=c2s/c(=C\c3ccc(O)c(OC)c3)c(=O)n2C1c1ccc(C)cc1 (configuration not stated) | 98.4%
COc1ccc(C2=CC(c3cccs3)C=C(c3ccc(OC)cc3)O2)cc1 | 162%
CC(=O)Nc1ccc(Nc2nc3ccccc3nc2Nc2ccc(NC(C)=O)cc2)cc1 | -13.4%
Cc1ccccc1OCC(=O)Nc1ccc2c3c(cccc13)CC2 | 107%
COc1ccc(C(NC(C)=O)NC(C)=O)cc1OC | 6.3%
COC(=O)Cn1cc(/C=C2\C(=O)NC(=O)N(c3cc(C)cc(C)c3)C2=O)c2ccccc21 | -4.6%
COc1ccc(N(CC(=O)NC2CCCCC2)S(=O)(=O)c2ccccc2)cc1Cl | 7.2%
Cc1cccc(C(=O)O/N=C(\N)c2ccc(Br)cc2)c1 | -0.6%
O=C(O)/C=C/c1cccc(NS(=O)(=O)c2cccs2)c1 | -13%
C=CCc1cccc2cc(C(=O)Nc3ccc(NC(C)=O)cc3)c(=O)oc12 | -13.3%
COc1ccc(-c2ccc(/C=C/C(=O)c3cc4ccccc4o3)o2)cc1 | -52.6%
CCOc1ccccc1N1CCN(C(=O)C(Sc2ccccc2)c2ccccc2)CC1 (configuration not stated) | -4.4%
COc1cccc(OC)c1C(=O)Nc1ccc(C(=O)Oc2ccccc2)c(O)c1 | -9.1%
CCOc1ccccc1NC(=O)c1cc(C(=O)OC)cc([N+](=O)[O-])c1 | -7.1%
CCOc1ccc(/C=C2/SC(=S)NC2=O)cc1Cl | 11.7%
O=C(COc1ccc2cc(-c3nc4ccccc4s3)c(=O)oc2c1)OCc1ccccc1 | 53.3%
COC(=O)C1=C(C)N(c2ccc(C)cc2)/C(=C\c2ccc(OCC(=O)Nc3ccccc3Cl)cc2)C1=O | 7.6%

SMILES | displacement
N/C(=N\c1nc2ccccc2o1)NC(=O)c1ccc(F)cc1 | 1.4%
C=CCc1ccccc1OCCOc1cccc(/C=c2\sc3nc4ccccc4n3c2=O)c1 | 13.4%
COc1ccc(/C=C2\N=C(c3ccccc3I)OC2=O)cc1 | -2.3%
N#CC(C#N)=Cc1ccc(-c2ccc(Cl)c(C(=O)O)c2)o1 | 0.6%
CCOc1cc(C=C2C(=O)NC(=O)NC2=O)ccc1OCc1cccc2ccccc12 | 58.6%
Cc1nc2cc(N=Cc3ccccc3O)ccc2n1C | 12.7%
CCOc1ccc2c(=O)c(-c3nc4ccccc4s3)coc2c1 | 7.8%
CCC(=O)Nc1ccc(NC(=O)/C=C/c2ccc(-c3ccc(Cl)cc3Cl)o2)cc1 | -14.5%
CCN(CC)CCCCCCOc1ccc(OC)cc1 | 10%
CC(C(=O)NN)C1=NC(C)(C)Cc2ccccc21 (configuration not stated) | -17.7%
CCOC(=O)C1=C(C)N=c2s/c(=C\c3cc4c(cc3Cl)OCO4)c(=O)n2C1c1cccs1 (configuration not stated) | -8.9%
CCOc1ccc(/C=C2\SC(=S)N(CCC(=O)Nc3ccccn3)C2=O)cc1 | -4.3%
CCc1ccc(N2C(=O)NC(=O)/C(=C\c3ccc(OCC(=O)O)c(OC)c3)C2=O)cc1 | 9.9%
Cc1ccc(C(=O)Nc2cc(-c3cccc(C)c3)[nH]n2)cc1 | 6.2%
Cc1ccc(/C=C2\CCC/C(=C\c3ccc(C)o3)C2=O)o1 | 15.2%
Oc1ccc(Br)cc1C=NCc1ccco1 | 3.3%
CCOC(=O)c1c(NC(=O)C(Cl)(Cl)Cl)sc2c1CCC2 | -3.5%
CCOC(=O)c1c(-c2ccccc2)oc2ccc(OC(=O)c3ccc(OC)c(OC)c3)cc12 | 8.8%
C=CCOc1ccc(/C=C2\C(=O)C(C(=O)OC)=C(C)N2c2ccc(C)cc2)cc1 | -24.7%

Source: PubChem BioAssay AID1240 (Sanford-Burnham Center for Chemical Genomics, 2008)
